The values below come from PubChem BioAssay.

“And” between values parts separate entries of the source, which are not always exact repeats. Equal values may be shown once. The source made the active and inactive calls.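 Rule for the calls, unless noted: active = normalized viability below 100% at a tested concentration; inactive = the rest.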

One may read the viability as a read-out of living cells in per cent, often relative to untreated cells.

One assay in a line: survival rescue of mitochondrial mutant cells in low glucose, primary screen, MELAS cybrids, Rieske KO mouse fibroblasts, CellTiter-Glo (AID 1508586;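 active = mean z-score across replicates of 1.96 or higher in either the MELAS or the Rieske mutant cell line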;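 note: z relative to plate mean and SD of compound and empty wells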). Conditions: MELAS cybrid survival, CellTiter-Glo 48 h, stronger effect = higher value. (ATP-based viability assays read luminescence as a measure of living cells.)
For `CC(C[N+](C)(C)C)OC(N)=O` (centres undefined), the z-score was -0.399 (inactive) and 0.646 (inactive) and 0.598 (inactive).
For the molecule `COc1ccc(Cl)cc1C(=O)NCCc1ccc(S(=O)(=O)NC(=O)NC2CCCCC2)cc1`, the z-score was 0.114 (inactive) and -0.333 (inactive) and 0.459 (inactive).
As for `N[C@@H](Cc1cc(I)c(Oc2cc(I)c(O)c(I)c2)c(I)c1)C(=O)O`, the z-score was -0.661 (inactive) and -0.549 (inactive).
The same measure, in the same setting: in the case of `CC1(C)O[C@@H]2[C@@H](CO[C@@]3(COS(N)(=O)=O)OC(C)(C)O[C@@H]23)O1` it was 0.776 (inactive); in that of `COCCOC(=O)C1=C(C)NC(C)=C(C(=O)OC(C)C)C1c1cccc([N+](=O)[O-])c1` (centres undefined), -0.249 (inactive) and 1.31 (inactive) and 0.763 (inactive); in that of `NNC(=O)c1ccncc1`, -0.127 (inactive) and -0.162 (inactive) and -0.645 (inactive).

The assay is the same for the next values; noted with them: Rieske KO mouse fibroblast survival, CellTiter-Glo 72 h.
With `CC12CC3CC(C)(C1)CC(N)(C3)C2`, the z-score was 0.678 and -0.28.
The same measure, in the same setting: in the case of `CC(=O)OCC(CCn1cnc2cnc(N)nc21)COC(C)=O` it was -0.751 and -0.17 and -0.227.
The same measure, in the same setting: in the case of `S=c1nc[nH]c2nc[nH]c12` it was 0.195 and 0.755.
Still for that read-out and setting: in the case of `Oc1c(Cl)cc(Cl)c2cccnc12` it was 0.846 and 0.186; in that of `CC1=NS(=O)(=O)c2cc(Cl)ccc2N1`, 0.049 and -0.314; in that of `OC(Cn1cncn1)(Cn1cncn1)c1ccc(F)cc1F`, -0.288 and -0.48 and -0.41.
Consider `NCCc1ccc(O)c(O)c1`, for which the z-score is 0.135 and -0.219.
Still for that read-out and setting: in the case of `CN=C(NC#N)NCCSCc1nc[nH]c1C` it was -0.116 and -0.0466 and 0.0997; in that of `COc1c(N2CCNC(C)C2)c(F)cc2c(=O)c(C(=O)O)cn(C3CC3)c12` (centres undefined), -0.687 and -0.598; in that of `CC1COc2c(N3CCN(C)CC3)c(F)cc3c(=O)c(C(=O)O)cn1c23` (centres undefined), -0.0297 and -0.43 and -0.633.
The same measure, in the same setting: in the case of `O=C(C1CCCCC1)N1CC(=O)N2CCc3ccccc3C2C1` (centres undefined) it was -0.176 and 0.00765 and 0.589.
Still for that read-out and setting: in the case of `CCc1cc(C(N)=S)ccn1` it was 0.0377 and 0.257.
For the molecule `CC1=C(/C=C/C(C)=C/C=C/C(C)=C/C(=O)O)C(C)(C)CCC1`, the z-score was 0.0426 and 0.864.
Same read-out and setting: in the case of `CCCCNc1cc(C(=O)O)cc(S(N)(=O)=O)c1Oc1ccccc1` it was -0.392 and -0.0528 and -1.25; in that of `O=c1[nH]cnc2[nH]ncc12`, -0.183 and 0.499 and -0.321; in that of `O=C(O)c1cc(=O)c2c(OCC(O)COc3cccc4oc(C(=O)O)cc(=O)c34)cccc2o1`, 0.522 and -0.245.
The same measure, in the same setting: in the case of `CC(C)C(=O)Nc1ccc([N+](=O)[O-])c(C(F)(F)F)c1` it was 0.471 and 0.28 and 0.177; in that of `CC(COc1ccccc1)N(CCCl)Cc1ccccc1` (centres undefined), 0.469 and 0.0989 and -0.341.
Still for that read-out and setting: in the case of `CCCc1nc2c(C)cc(-c3nc4ccccc4n3C)cc2n1Cc1ccc(-c2ccccc2C(=O)O)cc1` it was 0.516 and 0.961 and -0.332; in that of `CC(=O)CC(c1ccccc1)c1c(O)c2ccccc2oc1=O` (centres undefined), -0.222.
`NS(=O)(=O)c1cc2c(cc1Cl)NCNS2(=O)=O`: the z-score is 0.408 and -0.255.
Still for that read-out and setting: in the case of `CS(=O)(=O)OCCCCOS(C)(=O)=O` it was -0.743 and -0.155; in that of `CCOC(=O)C1=C(C)NC(C)=C(C(=O)OC)C1c1cccc([N+](=O)[O-])c1` (centres undefined), 0.0141 and 0.8 and 0.442.
Take `COc1ccccc1OCCNCC(O)COc1cccc2[nH]c3ccccc3c12` (centres undefined): the z-score is -0.463 and 1.15 and -0.0666.
On the same count and under the same terms, in the case of `O=C(O)CCCc1ccccc1` it was -0.148 and -0.948; in that of `NNCCc1ccccc1`, -0.108.
The same measure, in the same setting: in the case of `CC1Cc2ccccc2N1NC(=O)c1ccc(Cl)c(S(N)(=O)=O)c1` (centres undefined) it was 0.75 and 0.194 and 0.772; in that of `CC(C)Cc1ccc(C(C)C(=O)O)cc1` (centres undefined), -0.22 and -1.3; in that of `N[C@@H]1CONC1=O`, 0.724.
In the case of `CCN(Cc1ccncc1)C(=O)C(CO)c1ccccc1` (centres undefined), the z-score is 0.0479 and 0.424 and 0.901.
On the same count and under the same terms, in the case of `CCCc1cc(=O)[nH]c(=S)[nH]1` it was 0.644 and -0.188; in that of `O=C(O)c1cccnc1`, 0.576 and -0.807.
The same measure, in the same setting: in the case of `CC(C[N+](C)(C)C)OC(N)=O` (centres undefined) it was 0.843 and -0.822 and 0.416; in that of `COc1ccc(Cl)cc1C(=O)NCCc1ccc(S(=O)(=O)NC(=O)NC2CCCCC2)cc1`, 0.113 and 0.377 and -0.0891.
Same read-out and setting: in the case of `N[C@@H](Cc1cc(I)c(Oc2cc(I)c(O)c(I)c2)c(I)c1)C(=O)O` it was -0.144 and -1.61; in that of `CC1(C)O[C@@H]2[C@@H](CO[C@@]3(COS(N)(=O)=O)OC(C)(C)O[C@@H]23)O1`, 0.627; in that of `COCCOC(=O)C1=C(C)NC(C)=C(C(=O)OC(C)C)C1c1cccc([N+](=O)[O-])c1` (centres undefined), -0.137 and 1.51 and 1.35.
For `NNC(=O)c1ccncc1`, the z-score was 0.295 and -0.273 and 1.51.

A short description of the next assay: ovarian cancer cell viability with rucaparib, profiling panel, oncology-focused library, rucaparib conditional (AID 1508598). Conditions: patient-derived ovarian cancer cells, CellTiter-Glo viability, 144 h; at 0.000305 µM; OCI-C5x cells; with rucaparib 10 µM; stronger effect = lower value; 100% = cells with rucaparib alone.
For the molecule `S=c1nc[nH]c2nc[nH]c12`, the viability is 120% (inactive).
For the molecule `CC1=C(/C=C/C(C)=C/C=C/C(C)=C/C(=O)O)C(C)(C)CCC1`, the viability was 106% (inactive).
As for `O=c1[nH]cnc2[nH]ncc12`, the viability is 116% (inactive).
`O=C1c2c(O)ccc(O)c2C(=O)c2c(NCCNCCO)ccc(NCCNCCO)c21`: the viability was 111% (inactive) and 109% (inactive).
Same read-out and setting: in the case of `CC(C)C(=O)Nc1ccc([N+](=O)[O-])c(C(F)(F)F)c1` it was 102% (inactive).

Staying with this assay, now noted: patient-derived ovarian cancer cells, CellTiter-Glo viability, 144 h; at 0.000305 µM; OCI-C5x cells; without rucaparib; stronger effect = lower value.
Take `S=c1nc[nH]c2nc[nH]c12`: the viability was 111% (inactive).
The same measure, in the same setting: in the case of `CC1=C(/C=C/C(C)=C/C=C/C(C)=C/C(=O)O)C(C)(C)CCC1` it was 135% (inactive); in that of `O=c1[nH]cnc2[nH]ncc12`, 122% (inactive); in that of `O=C1c2c(O)ccc(O)c2C(=O)c2c(NCCNCCO)ccc(NCCNCCO)c21`, 114% (inactive) and 118% (inactive).
As to `CC(C)C(=O)Nc1ccc([N+](=O)[O-])c(C(F)(F)F)c1`, the viability is 114% (inactive).

The assay is the same for the next values; noted with them: patient-derived ovarian cancer cells, CellTiter-Glo viability, 144 h; at 0.000305 µM; OCI-P5x cells; with rucaparib 20 µM; stronger effect = lower value; 100% = cells with rucaparib alone.
Consider `S=c1nc[nH]c2nc[nH]c12`, for which the viability was 94.6% (active).
On the same count and under the same terms, in the case of `CC1=C(/C=C/C(C)=C/C=C/C(C)=C/C(=O)O)C(C)(C)CCC1` it was 102% (inactive); in that of `O=c1[nH]cnc2[nH]ncc12`, 106% (inactive).
Same read-out and setting: in the case of `O=C1c2c(O)ccc(O)c2C(=O)c2c(NCCNCCO)ccc(NCCNCCO)c21` it was 85.2% (active) and 88.1% (active).
For `CC(C)C(=O)Nc1ccc([N+](=O)[O-])c(C(F)(F)F)c1`, the viability was 93.2% (active).
